Assay outcomes as filed in PubChem BioAssay.
Hits are enriched below; roughly 6.2% of the tested compounds scored in any of these assays.
HCMV inh – qHTS Assay for inhibitors of the human cytomegalovirus (HCMV); activity change, negative = inhibition, % at 57.5 µM; 410,000 compounds, 4.5% hits; AID 1259415, 2018; HFF cells, HCMV-luciferase reporter, 72 h; active compounds read low; in the data active = activity change below about -60%; inconclusive = no clear call, values can overlap the other calls; inactive = above about -39%
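Two-dose cell screen: HFF monolayers treated with compounds and infected with luciferase-expressing HCMV at 1 PFU/cell, 72 h at 37C, then lysed for luciferase measurement.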
MARV entry inh – qHTS for inhibitors of binding or entry into cells for Marburg Virus; Marburg virus pseudotyped entry inhibition, cell reporter; AID 540276, 2011; 300,000 compounds, 1.8% hits; Potency, µM (series often up to 37.8 µM), for inactives: at the highest dose activity change, negative = inhibition, hits mostly inhibitors; calls by dose curve; tested in HEK293 cells; also: potency is read from the fitted curve at half-maximal effect
FMDV inh – High Throughput Screening for Foot and Mouth Disease Virus Antivirals. FMDV antiviral cell-based qHTS. Potency, µM (series often up to 57.9 µM), inactives show at the highest dose activity change, negative = inhibition, actives largely listed as inhibitors. 410,000 compounds, 1.2% hits; calls by dose curve; tested in HEK293T cells; also: read-out not given here; potency is read from the fitted curve at half-maximal effect; nearly all actives have a fitted effect of over 45% in size
LASV entry inh – qHTS for Inhibitors of binding or entry into cells for Lassa Virus | Lassa virus pseudotype entry inhibition, cell reporter | Potency, µM (series often up to 37.9 µM), for inactives: at the highest dose activity change, negative = inhibition, actives largely listed as inhibitors | 300,000 compounds, 1.2% hits; calls by dose curve; tested in HEK293 cells; also: potency is read from the fitted curve at half-maximal effect; nearly all actives have a fitted effect of over 50% in size
* hit, by the source's call; ? = inconclusive; · = not tested or not shown; ! = not active in a repeat; [ ] = remark or other dose. % is scaled to controls: 0 for no effect and ±100 for the full control effect.

SMILES	HCMV inh	MARV entry inh	FMDV inh	LASV entry inh
N=c1occ(C(=O)c2cc(F)ccc2O)cc1C(=O)NC1CCCCC1	-26.4	?	4.9%	7.4%[46.1 µM]
O=C1c2ccc([N+](=O)[O-])cc2C(=O)N1c1ccc(Cl)cn1	-10.2	·	-15.3%	·
COCc1[nH]nc2c1C(c1ccc(F)cc1F)C(C#N)=C(N)O2 (centres undefined)	-22.8	13.1%	-28.6%	-3.9%
Cc1nc(Nc2ccc(O)cc2)c2c3c(sc2n1)CCCC3	-75.9*	?	-21.3%	?
CCC/C=N/NC(=O)c1ccccc1O	-28.6	?	21.1%	-0.3%[46.1 µM]
CC(C)CC(=O)NC(=S)Nc1ccc(S(=O)(=O)Nc2nccs2)cc1	-70.6*	10.5%	73.4%	-12.6%
Cc1cccc(/C=C2/S/C(=N/N=C3\CC4CCC3(C)C4(C)C)NC2=O)c1 (centres undefined)	-6.8	?	?	14.1µM*
Cc1nn(CCCC(=O)Nc2cc(Oc3ccccc3)cc([N+](=O)[O-])c2)c(C)c1[N+](=O)[O-]	2.6	?	0.0%	4.1%
COc1ccc(C)cc1NC(=O)COC(=O)C1COc2ccccc2O1 (centres undefined)	-91.6*	·	-7.0%	·
CCN(CC)C(=O)CSc1nnc(-c2ccc(O)cc2)n1CC1CCCO1 (centres undefined)	9.7	4.8%	-1.5%	3.2%
COc1ccc(COC(=O)c2ccc(S(=O)(=O)N3CCC(C)CC3)cc2)cc1	1.6	-0.2%[46.1 µM]	-20.0%	-10.6%
Cc1ccc(Cn2ccsc2=NC(=O)COC(=O)c2ccc(O)cc2O)cc1	-78.9*	·	0.7%	·
COc1ccc(C2C(C#N)=C3NC(=O)c4c(sc5c4CCCCC5)N3C3=C2C(=O)CC(C)(C)C3)cc1 (centres undefined)	-4.3	?	-24.9%	23.1µM*
CC(=O)c1ccc(NC(=S)Nc2cccc3ccccc23)cc1	-5.4	·	-4.3%	·
Cc1ncc(CO)c2cc(-c3nnc(Nc4ccc5c(c4)OCO5)s3)c(=O)oc12	-35.0	-5.8%[46.1 µM]	-9.9%	20.1%
Cc1cc(C)cc(N(C(=O)c2nsc(Cl)c2Cl)C(C(=O)NC2CCCC2)c2ccc(O)cc2)c1 (centres undefined)	-70.8*	?	-15.9%	?
CCN(CC)c1ccc(N2C(=NC(=O)C3CCCO3)SC3CS(=O)(=O)CC32)cc1 (centres undefined)	-6.6	·	-22.0%	·
COc1ccc(-c2sc(Nc3ccccc3)n[n+]2-c2ccccc2)cc1Br	?	·	-24.9%	·
O=C(C[n+]1ccccc1)N/N=C/c1cc(Br)ccc1F	-98.8*	0.0%	-7.4%	15.0%
CCOC(=O)N1CCN(c2c(-c3ccccc3)c3cc(Cl)ccc3[nH]c2=O)CC1	-22.9	2.7%	-25.5%	?
Fc1ccc(NC(=S)NCc2ccccc2Cl)cc1	-70.1*	37.5%	19.8%	-3.0%
COc1cc(C2c3[nH]c4ccccc4c3C[C@H]3C(=O)N(CCO)CC(=O)N23)cc(OC)c1OC (some centres undefined)	77.1	17.8%	-0.9%	-28.9%
Cc1cccc(N2CC(C(=O)Nc3ccc(S(=O)(=O)N4CCOCC4)cc3)CC2=O)c1C (centres undefined)	-1.4	19.7%	-12.1%	-17.0%
COc1ccccc1C1C=C(c2ccc(Cl)cc2)Nc2nc(-c3ccc(Cl)cc3)nn21 (centres undefined)	-78.4*	?	-14.0%	?
Cn1cnc([N+](=O)[O-])c1Sc1ccc([N+](=O)[O-])cc1	0.0	?	22.4µM*	-28.6%
SMILES	HCMV inh	MARV entry inh	FMDV inh	LASV entry inh
CCOC(=O)N1CCN(Cc2nc3cc(NC(=O)c4ccc([N+](=O)[O-])cc4)ccc3n2C(C)C)CC1	-83.0*	?	0.0%	1.4%[46.1 µM]
CC(=O)N1CN(C2CCCC2)Cc2c1sc1c2CCCC1	14.1	-22.4%	56.8%	-0.4%
O=C(CSc1nc(-c2ccccc2)cs1)N1CCN(C(=O)c2ccco2)CC1	-103.1*	19.6%	?	3.3%
COc1ccc(OC)c(C(=O)NC2CC(C)(C)Cc3c2cnn3-c2ccccc2)c1 (centres undefined)	-76.9*	·	?	·
COc1ccc(C(=O)O/N=C(\N)c2ccccc2)cc1	53.9	?	?	?
COc1ccc(CCN(C)CCc2ccc(OC)c(OC)c2)cc1OC	-7.4	5.01µM*!	-18.2%	-21.7%
CC(=O)Nc1ccc(S(=O)(=O)N2CCN(C(=O)N3CCCCCC3)CC2)cc1	-68.5*	?	-15.3%	?
COC(=O)[C@H](CC(C)C)NC(=O)Cn1cnc(C(=O)Nc2ccc(C)c(C)c2)n1	38.7	·	37.4%	·
Cc1cc(NCCCn2ccnc2)n2nc(C)c(-c3ccccc3)c2n1	87.5	-4.1%	24.6%	3.4%
COc1ccc(NC(=O)c2oc3ccc(S(=O)(=O)N(C)C4CCCCC4)cc3c2C)cc1Cl	-77.4*	·	-19.3%	11.9%[46.1 µM]
COc1ccc(CCNc2cc(C)nc3c(-c4ccccc4)cnn23)cc1OC	-68.2*	9.2µM*	6.0%	8.91µM*
COc1cccc(N2CCN(c3ncnc4c3cnn4-c3ccc(C)cc3C)CC2)c1	-97.3*	-3.7%	3.98µM*	·
COc1ccc(Cn2c(=O)oc3ccc(C)cc32)cc1OC	-94.5*	?	?	?
Cc1ccc(OCCCc2c(C)n[nH]c2C)cc1	?	?	-11.4%	-9.5%[46.1 µM]
Cc1ccccc1-c1nnnn1C1CCS(=O)(=O)C1 (centres undefined)	-66.8*	·	-12.9%	·
Cc1cc(C(=O)COC(=O)c2n[nH]c3ccccc23)c(C)n1C	114.9	?	-38.6%	?
O=C(Nc1ccc(F)cc1)Nc1csc2ccccc12	-74.8*	?	48.1%	?
CC1(C)C(=O)Nc2ccccc2N1C(=O)CSc1nc(-c2ccccc2)cs1	-62.7*	?	15.8µM*	6.3%
CCOc1ccc(NC(=O)c2nc(S(=O)(=O)Cc3ccccc3F)ncc2Cl)cc1	-99.9*	?	25.1µM*	?
CCOc1ccc(NC(=S)NCc2ccc3[nH]c(C)cc3c2)cc1	-12.7	2.2%	25.6%	2.91µM*
CC(C)n1cc(/C=N/NC(=O)COc2cccc3cccnc23)c2ccccc21	11.8	10µM*	?	?
NC(=O)Cn1c(S(=O)(=O)Cc2ccccc2)nc2ccccc21	-23.0	4.7%	-8.4%	-14.4%
Cc1ccc(C(=O)Nc2cnn(-c3ccc(C(=O)NCc4nc(-c5ccccc5)n[nH]4)cc3)c2)c(C)c1	·	·	-17.6%	·
Cc1cc(Br)cc(C)c1OCC(=O)Nc1ccc(S(=O)(=O)Nc2ncccn2)cc1	12.6	-1.3%[46.1 µM]	-13.6%	-15.7%[46.1 µM]
Cn1c(N)c(C(=O)CCl)c(=O)n(Cc2ccccc2)c1=O	-22.3	4.0%	28.2µM*	-1.1%
SMILES	HCMV inh	MARV entry inh	FMDV inh	LASV entry inh
O=C(N[C@@H](Cc1ccc(Br)cc1)C(=O)O)OCC1c2ccccc2-c2ccccc21	-6.9	·	-20.7%	·
Cn1c(CO)c(-c2ccccc2)c2cc([N+](=O)[O-])ccc21	-37.2	-0.1%	-10.3%	3.1%
O=c1cc(C(F)(F)F)nc(-n2[nH]c3c(c2=O)CCCC3)[nH]1	47.7	-23.5%	-9.1%	-11.3%
O=C(Nc1ccc(F)cc1)Nc1ccccc1N1CCCCC1	-71.0*	·	?	·
O=C(Nc1ccccc1C(F)(F)F)N1CCC2(CC1)Oc1ccccc1C(=O)N2Cc1ccccc1F	-73.6*	?	-18.4%	·
Cc1ccc(NC(=O)Cc2coc3c(C)c(C)ccc23)c(C)c1	-8.0	?	-3.5%	-4.2%[46.1 µM]
CCCCCCN1C[C@@H](n2cc(-c3ccc(F)cc3)nn2)[C@H](O)C[C@@H]1c1ccc(Cl)cc1	-94.7*	·	?	·
Cc1ccc2cc(COC(=O)c3ccco3)c(=O)[nH]c2c1	34.3	2.4%	-10.5%	-3.8%
